Compound activity as filed in PubChem BioAssay.
SMN2 splice up: qHTS Assay for Enhancers of SMN2 Splice Variant Expression; HEK293 SMN2-luciferase splicing reporter, luminescence, 30-36 h; Potency, µM (top dose mostly 46.1 µM), usual class: activators; 210,000 tested, 2.8% active; also: nearly all actives have a fitted effect of over 55% in size
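qHTS luciferase splicing reporter: luminescence rises when SMN2 exon 7 is included in transfected HEK293 cells. Compound exposure lasted 30-36 h at 37C, with 4.5 mM final sodium butyrate as control, followed by a ONE-Glo read.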
FLuc counter: qHTS profiling assay for firefly luciferase inhibitor/activator using purifed enzyme and Km concentrations of substrates (counterscreen for miR-21 project); Luciferin 4-monooxygenase (Photinus pyralis), P08659; purified FLuc, Km substrates, luminescence inhibition; Potency, µM (highest dose often 57.5 µM), usual class: inhibitors; 360,000 tested, 6.9% active; AID 588342, 2011; also: nearly all actives have a fitted effect of over 55% in size
Target sequence (P08659 whole entry, looked up): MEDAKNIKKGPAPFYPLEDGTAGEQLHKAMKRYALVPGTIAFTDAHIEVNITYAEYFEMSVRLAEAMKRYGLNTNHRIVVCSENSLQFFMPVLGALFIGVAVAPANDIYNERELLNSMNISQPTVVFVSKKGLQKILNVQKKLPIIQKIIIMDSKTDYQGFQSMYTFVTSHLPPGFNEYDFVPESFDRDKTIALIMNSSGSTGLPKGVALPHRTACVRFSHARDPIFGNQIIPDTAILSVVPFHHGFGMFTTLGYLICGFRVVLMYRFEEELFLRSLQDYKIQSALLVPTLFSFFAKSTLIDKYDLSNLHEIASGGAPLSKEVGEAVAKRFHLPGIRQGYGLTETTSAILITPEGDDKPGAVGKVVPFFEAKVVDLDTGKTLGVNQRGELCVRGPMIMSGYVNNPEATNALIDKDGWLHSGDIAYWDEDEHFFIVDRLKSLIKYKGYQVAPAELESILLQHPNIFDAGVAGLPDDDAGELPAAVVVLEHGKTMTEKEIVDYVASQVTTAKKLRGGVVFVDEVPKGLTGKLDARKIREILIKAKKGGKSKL
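Purified P. pyralis luciferase, 10 nM final, with Km-level 10 uM D-luciferin and 10 uM ATP in 50 mM Tris acetate pH 7.5, 10 mM Mg acetate, 0.01% Tween-20, 0.05% BSA; 6-point qHTS titration about 60 µM downward; luminescence read.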
Rab9 prom act: qHTS Assay for Rab9 Promoter Activators; Huh7 Rab9 promoter-luciferase reporter, luminescence, 24 h; Potency, µM (titrated, usually from 9.22 µM), usual class: activators; 320,000 tested, 2.8% active; AID 485297, 2010; also: nearly all actives have a fitted effect of over 60% in size
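Huh7 cells stably carrying Rab9 promoter–luciferase reporter, plated 1500 cells/well, compound added after 2 h and incubated 24 h at 37 °C; luciferase luminescence then read after 10 min with detection reagent.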
NPC1 prom act: qHTS Assay for NPC1 Promoter Activators | 320,000 tested, 2.4% active | Potency, µM (series often up to 9.22 µM), most hits filed as activators | AID 485313, 2010 | Huh7 NPC1 promoter luciferase reporter, 24 h; also: nearly all actives have a fitted effect of over 60% in size
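Luciferase expression driven by the NPC1 promoter was measured in stably transfected Huh7 cells after a 24 h compound incubation, using a luciferase reagent and a luminescence read.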
ELG1 genotoxic: qHTS screen for small molecules that induce genotoxicity in human embryonic kidney (HEK293T) cells expressing luciferase-tagged ELG1 | HEK293T ELG1-luciferase reporter, luminescence, 16 h | Potency, µM (top dose mostly 46 µM), most hits filed as activators | 330,000 tested, 1.3% active; also: nearly all actives have a fitted effect of over 60% in size
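Genotoxicity was scored as increased ELG1-luciferase reporter signal, measured by ONE-Glo luminescence (30 min, room temperature). Compound or vehicle exposure of the HEK293T reporter cells lasted 16 hr at 37°C.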
Luc counter: Counterscreen for Luciferase (Kinase-Glo TM) Inhibition | Potency, µM (top dose mostly 38.3 µM), actives largely listed as inhibitors | 200,000 tested, 0.28% active | Kinase-Glo luciferase, ATP luminescence, 8 min | Luciferin 4-monooxygenase (Photuris pensylvanica), Q27757 | AID 1379, 2008; also: nearly all actives have a fitted effect of over 60% in size
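Kinase-Glo luciferase light output from ATP and luciferin was measured with 10 uM ATP, within the enzyme's linear range. Buffer: 50 mM imidazole pH 7.2, 50 mM KCl, 7 mM MgCl2, 0.01% Tween 20, 0.05% BSA; luminescence read after 8 min at ambient temperature.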
Each line names hits and unclear results; the compound was inactive in the other large screens. An excerpt weighted towards active compounds, which were near 7.3% of everything screened. Calls follow the shape of the dose curve; as a rule, active = well fitted curve in the direction sought with a large enough effect; inconclusive = small, poorly fitted or top-dose-only effect, or another doubt; inactive = no such curve, though single readings can be large; an effect the other way counts as inactive or inconclusive.

Cc1csc(NC(=O)c2ccc3nc[nH]c3c2)n1	FLuc counter 4.3µM, Rab9 prom act 0.5µM, NPC1 prom act inconclusive (no result: SMN2 splice up, Luc counter)
CCC(CC)C(=O)N1CCCC(c2nc(-c3cccs3)no2)C1 (stereo not given)	none
CCOC(=O)c1cnn2c(N)c(C#N)cnc12	none
COc1cccc2nc3cc(C)c(C)cc3nc12	FLuc counter 0.76µM, Rab9 prom act 0.89µM, NPC1 prom act 0.89µM, ELG1 genotoxic 1.5µM (no result: SMN2 splice up, Luc counter)
Fc1ccc(CNc2nc(-c3ccc(Cl)cc3)cc(C(F)(F)F)n2)cc1	none (no result: Rab9 prom act, NPC1 prom act, ELG1 genotoxic, Luc counter)
Cc1ccc(NC(=O)CC(=O)c2ccccc2)cc1C	FLuc counter 15µM, Rab9 prom act 4µM, NPC1 prom act inconclusive, ELG1 genotoxic inconclusive (no result: SMN2 splice up, Luc counter)
O=C(Nc1ccc(F)cc1)c1ccc2nsnc2c1	FLuc counter 13µM, Rab9 prom act inconclusive, NPC1 prom act inconclusive (no result: SMN2 splice up, Luc counter)
Cc1ccnc(NC(=S)NC(=O)c2cncc(Br)c2)c1	FLuc counter inconclusive, Rab9 prom act inconclusive, NPC1 prom act inconclusive, ELG1 genotoxic inconclusive
Cc1ccc(C(=O)NNC(=O)c2ccco2)cc1	SMN2 splice up 12.6µM, FLuc counter 16.9µM, Rab9 prom act inconclusive, NPC1 prom act inconclusive, ELG1 genotoxic inconclusive
O=C(N/N=C\C=C\c1ccc(Br)cc1)c1ccc2c(c1)OCO2	none (no result: SMN2 splice up, Luc counter)
O=C(NCc1ccccn1)Nc1ccc(Cl)cc1Cl	FLuc counter inconclusive, Rab9 prom act inconclusive, NPC1 prom act 3.16µM, ELG1 genotoxic inconclusive (no result: SMN2 splice up, Luc counter)
CC(C)(C)[C@]1(O)CCN2CC3c4ccccc4CCc4cccc(c43)[C@@H]2C1 (stereo not given in full)	none (no result: FLuc counter, Rab9 prom act, NPC1 prom act, ELG1 genotoxic)
CC(C)CC(=O)Nc1nnc(-c2ccco2)s1	FLuc counter inconclusive, Rab9 prom act 2.5µM, NPC1 prom act inconclusive, ELG1 genotoxic 16µM
O=C(CC(SCCO)c1ccc2c(c1)OCO2)c1cccs1 (stereo not given)	FLuc counter 13µM, Rab9 prom act 4µM, NPC1 prom act inconclusive, ELG1 genotoxic inconclusive
CC(C)OCCCn1c(=O)c2ccccc2n2c(-c3ccccc3)nnc12	none (no result: SMN2 splice up, Rab9 prom act, NPC1 prom act, ELG1 genotoxic, Luc counter)
O=C(NCC1CC1)Nc1ccc(Cl)cc1	FLuc counter 16.9µM, Rab9 prom act inconclusive, NPC1 prom act inconclusive, ELG1 genotoxic inconclusive (no result: SMN2 splice up, Luc counter)
Cc1ccc2c(c1)COc1c3ccc(C(=O)NCC4CC4)cc3nn1-2	FLuc counter 5.36µM, Rab9 prom act inconclusive, NPC1 prom act 1.26µM (no result: SMN2 splice up, Luc counter)
CCN1C(=O)c2cccc3c(S(=O)(=O)Nc4nc(C)cs4)ccc1c23	SMN2 splice up 13µM, ELG1 genotoxic inconclusive
CCC1CN(C(=O)N2CCC(C(=O)NCc3cccc(F)c3)CC2)c2cc(C)ccc2O1 (stereo not given)	none (no result: SMN2 splice up, Rab9 prom act, NPC1 prom act, ELG1 genotoxic, Luc counter)
CCOC(=O)c1cnc2cc(-c3ccc(Cl)cc3)nn2c1N	SMN2 splice up inconclusive, FLuc counter inconclusive, Rab9 prom act 1.3µM, NPC1 prom act 1.1µM, ELG1 genotoxic inconclusive
O=c1c[n+](CC[n+]2cc(=O)o[nH]2)[nH]o1	none (no result: FLuc counter, Rab9 prom act, NPC1 prom act, ELG1 genotoxic)
S=C(NCCc1ccccc1)NCc1cccc(Cl)c1	none (no result: SMN2 splice up, Luc counter)
CCOc1ccc(/C=C2\N=C(c3cccs3)OC2=O)cc1OC	none
Cc1cc(C)c(NC(=O)C2CCCN(C(=O)c3cnn(-c4ccccc4)c3-n3cccc3)C2)c(C)c1 (stereo not given)	none (no result: Rab9 prom act, NPC1 prom act, ELG1 genotoxic, Luc counter)
COC(=O)c1ccccc1NC(=O)COC(=O)c1ccccc1N=Nc1ccc(N(C)C)cc1	SMN2 splice up inconclusive, FLuc counter 12µM
O=C(O)C1C2CCC(C2)C1C(=O)Nc1nc2ccccc2s1 (stereo not given)	none (no result: SMN2 splice up)
CCOC(=O)c1cccc(NC(=O)C2CCN(S(=O)(=O)c3cn(C)cn3)CC2)c1	none (no result: SMN2 splice up, Rab9 prom act, NPC1 prom act, ELG1 genotoxic, Luc counter)
Cc1cc2cc3c(cc2nc1SCC(=O)O)OCCO3	none
Cc1ccc(NC(=O)CN(C)C(=O)CNC(=O)c2sc3ccccc3c2Cl)cc1	FLuc counter 2.7µM, NPC1 prom act inconclusive, ELG1 genotoxic 16µM (no result: SMN2 splice up, Luc counter)
O=C(N/N=C/c1cccs1)c1ccc2c(c1)OCO2	SMN2 splice up 12.6µM, FLuc counter 2.69µM, Rab9 prom act 1.26µM, NPC1 prom act 2.51µM, ELG1 genotoxic 9.2µM
O=C(NC1CCCC1)c1c[nH]c2ccc(S(=O)(=O)Nc3cccc(C(F)(F)F)c3)cc2c1=O	FLuc counter inconclusive (no result: Rab9 prom act, NPC1 prom act, ELG1 genotoxic, Luc counter)
CCN(CC)c1ccc(/C=N/NC(=O)CNC(=O)c2ccc3c(c2)OCCO3)cc1	FLuc counter 17µM (no result: SMN2 splice up, Luc counter)
CCN1CCN(C(c2ccccc2)c2sc3nc(-c4ccco4)nn3c2O)CC1 (stereo not given)	none (no result: SMN2 splice up, Rab9 prom act, NPC1 prom act, ELG1 genotoxic, Luc counter)
CCCCC1CCC(C(=O)N2CC(=O)Nc3ccc(C)cc3C2c2ccc(F)cc2)CC1 (stereo not given)	none (no result: Rab9 prom act, NPC1 prom act, ELG1 genotoxic, Luc counter)
